Here are results for 15 targets from the supplement of paper PMC6411743.

± gives the standard deviation of the averaged measurements. Targets with the largest changes are over-represented here; the source holds about 5,400 in all.

Compound in the assay: Nc1nc2c(ncn2[C@@H]2O[C@H](COP(=O)(O)OP(=O)(O)OP(=O)(O)O)[C@@H](O)[C@H]2O)c(=O)[nH]1 [guanosine triphosphate]
The experiment in a line: NP40-soluble protein abundance relative to vehicle (solubility fold change) (ratio); higher = more soluble protein in presence of GTP. A digest of the protocol: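 Each value is a fold change relative to the detergent-processed vehicle, calculated per replicate from vsn-normalised intensities. Jurkat crude lysate received eight concentrations (0.1 to 10 mM) for 10 min at room temperature and 3 min at 37 °C, then was solubilised in 0.8% NP40 with benzonase (60 min, 4 °C). The ultracentrifuged supernatant was TMT-labelled and run by LC-MS/MS in three independent experiments.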

Chain of UniProt Q8IZ83 (Q8IZ83 whole entry): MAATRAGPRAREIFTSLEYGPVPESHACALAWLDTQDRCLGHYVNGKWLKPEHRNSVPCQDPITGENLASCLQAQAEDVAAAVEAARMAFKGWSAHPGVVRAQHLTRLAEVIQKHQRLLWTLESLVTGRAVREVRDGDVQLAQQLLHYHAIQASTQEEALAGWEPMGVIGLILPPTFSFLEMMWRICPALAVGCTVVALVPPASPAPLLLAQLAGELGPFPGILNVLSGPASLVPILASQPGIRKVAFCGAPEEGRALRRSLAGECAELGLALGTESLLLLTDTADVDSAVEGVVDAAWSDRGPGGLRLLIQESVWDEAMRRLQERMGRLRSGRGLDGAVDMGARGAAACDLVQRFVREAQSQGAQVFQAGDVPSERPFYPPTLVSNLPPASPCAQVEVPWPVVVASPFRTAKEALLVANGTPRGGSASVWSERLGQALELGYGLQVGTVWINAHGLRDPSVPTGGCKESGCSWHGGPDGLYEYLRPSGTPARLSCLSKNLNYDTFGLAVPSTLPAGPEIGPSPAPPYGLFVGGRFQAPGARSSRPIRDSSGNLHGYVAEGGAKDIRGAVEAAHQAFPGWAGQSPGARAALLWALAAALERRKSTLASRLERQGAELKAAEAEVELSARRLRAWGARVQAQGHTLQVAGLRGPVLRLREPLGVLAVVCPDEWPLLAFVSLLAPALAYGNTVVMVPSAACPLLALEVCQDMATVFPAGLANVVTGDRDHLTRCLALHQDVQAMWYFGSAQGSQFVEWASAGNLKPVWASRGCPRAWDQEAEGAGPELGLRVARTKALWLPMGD
Chain of UniProt Q15024 (Q15024 whole entry): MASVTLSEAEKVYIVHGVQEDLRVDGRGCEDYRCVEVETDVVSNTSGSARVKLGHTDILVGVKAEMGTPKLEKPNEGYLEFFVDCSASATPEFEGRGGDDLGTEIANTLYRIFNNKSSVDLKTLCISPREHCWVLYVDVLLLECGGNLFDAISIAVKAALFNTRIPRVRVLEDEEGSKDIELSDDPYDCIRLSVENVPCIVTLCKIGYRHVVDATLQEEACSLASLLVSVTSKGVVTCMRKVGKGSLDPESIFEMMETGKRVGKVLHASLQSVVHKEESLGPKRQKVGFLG
Chain of UniProt Q13347 (Q13347 whole entry): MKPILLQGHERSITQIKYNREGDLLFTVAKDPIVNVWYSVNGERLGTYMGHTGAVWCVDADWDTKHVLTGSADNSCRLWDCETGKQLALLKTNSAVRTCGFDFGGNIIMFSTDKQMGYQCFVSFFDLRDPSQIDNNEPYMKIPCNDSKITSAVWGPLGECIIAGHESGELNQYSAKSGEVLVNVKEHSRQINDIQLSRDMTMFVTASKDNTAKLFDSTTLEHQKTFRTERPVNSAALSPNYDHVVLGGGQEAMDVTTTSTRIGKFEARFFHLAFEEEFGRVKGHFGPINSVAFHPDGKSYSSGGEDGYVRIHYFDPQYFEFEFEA
Chain of UniProt Q15843 (Q15843 whole entry, one chain of several): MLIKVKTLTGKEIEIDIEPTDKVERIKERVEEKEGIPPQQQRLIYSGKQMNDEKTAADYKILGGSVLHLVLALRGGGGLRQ
Chain of UniProt P61981 (P61981 whole entry): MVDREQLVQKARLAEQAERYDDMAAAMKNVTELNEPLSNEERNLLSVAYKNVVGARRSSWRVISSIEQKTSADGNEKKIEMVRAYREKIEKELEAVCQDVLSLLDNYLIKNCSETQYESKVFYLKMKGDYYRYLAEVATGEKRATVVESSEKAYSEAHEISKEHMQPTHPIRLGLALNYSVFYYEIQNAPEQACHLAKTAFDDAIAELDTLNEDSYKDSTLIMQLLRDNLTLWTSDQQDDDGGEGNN
Chain of UniProt P78563 (P78563 whole entry): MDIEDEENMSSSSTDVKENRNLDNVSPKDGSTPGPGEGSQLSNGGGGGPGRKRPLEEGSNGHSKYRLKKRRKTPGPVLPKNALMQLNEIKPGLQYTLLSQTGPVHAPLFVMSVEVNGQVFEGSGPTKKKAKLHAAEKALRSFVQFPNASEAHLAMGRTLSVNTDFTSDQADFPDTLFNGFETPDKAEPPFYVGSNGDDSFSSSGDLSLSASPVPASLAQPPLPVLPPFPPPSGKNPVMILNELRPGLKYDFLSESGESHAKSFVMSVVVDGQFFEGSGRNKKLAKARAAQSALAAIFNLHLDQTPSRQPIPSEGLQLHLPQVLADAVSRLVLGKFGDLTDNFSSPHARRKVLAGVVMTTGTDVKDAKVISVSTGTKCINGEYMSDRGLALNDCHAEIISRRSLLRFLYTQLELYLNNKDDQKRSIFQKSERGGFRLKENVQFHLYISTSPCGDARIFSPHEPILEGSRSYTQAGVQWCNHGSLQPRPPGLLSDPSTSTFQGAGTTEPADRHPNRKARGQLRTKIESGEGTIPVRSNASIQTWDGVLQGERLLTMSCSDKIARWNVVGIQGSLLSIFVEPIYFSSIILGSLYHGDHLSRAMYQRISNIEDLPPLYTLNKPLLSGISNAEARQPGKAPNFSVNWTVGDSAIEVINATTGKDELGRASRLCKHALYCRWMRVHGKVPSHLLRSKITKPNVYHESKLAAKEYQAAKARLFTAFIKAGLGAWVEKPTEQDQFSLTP
Chain of UniProt P62195 (P62195 whole entry): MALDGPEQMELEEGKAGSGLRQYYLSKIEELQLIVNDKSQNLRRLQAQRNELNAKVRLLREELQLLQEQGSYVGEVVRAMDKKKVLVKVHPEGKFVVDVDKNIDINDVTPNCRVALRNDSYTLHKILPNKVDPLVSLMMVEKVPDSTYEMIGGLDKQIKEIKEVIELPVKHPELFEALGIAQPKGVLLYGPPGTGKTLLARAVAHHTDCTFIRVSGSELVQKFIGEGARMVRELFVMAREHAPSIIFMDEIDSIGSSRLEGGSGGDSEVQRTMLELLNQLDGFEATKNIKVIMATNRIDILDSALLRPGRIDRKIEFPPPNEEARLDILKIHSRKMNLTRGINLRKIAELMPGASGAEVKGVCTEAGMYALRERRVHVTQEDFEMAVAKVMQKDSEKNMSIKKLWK
Chain of UniProt P63151 (P63151 whole entry, one chain of several): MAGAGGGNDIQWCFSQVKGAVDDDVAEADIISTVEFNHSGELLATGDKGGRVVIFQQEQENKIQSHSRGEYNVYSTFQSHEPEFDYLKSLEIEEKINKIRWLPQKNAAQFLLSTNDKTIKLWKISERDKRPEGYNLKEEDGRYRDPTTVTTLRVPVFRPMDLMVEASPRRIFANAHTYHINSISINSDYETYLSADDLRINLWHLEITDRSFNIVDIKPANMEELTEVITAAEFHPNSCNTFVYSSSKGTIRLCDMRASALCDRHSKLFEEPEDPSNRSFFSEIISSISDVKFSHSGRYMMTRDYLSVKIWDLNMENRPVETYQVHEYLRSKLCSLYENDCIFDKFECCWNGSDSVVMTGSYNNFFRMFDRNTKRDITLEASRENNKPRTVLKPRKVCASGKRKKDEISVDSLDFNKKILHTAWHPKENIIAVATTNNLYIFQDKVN
Chain of UniProt Q13496 (Q13496 whole entry): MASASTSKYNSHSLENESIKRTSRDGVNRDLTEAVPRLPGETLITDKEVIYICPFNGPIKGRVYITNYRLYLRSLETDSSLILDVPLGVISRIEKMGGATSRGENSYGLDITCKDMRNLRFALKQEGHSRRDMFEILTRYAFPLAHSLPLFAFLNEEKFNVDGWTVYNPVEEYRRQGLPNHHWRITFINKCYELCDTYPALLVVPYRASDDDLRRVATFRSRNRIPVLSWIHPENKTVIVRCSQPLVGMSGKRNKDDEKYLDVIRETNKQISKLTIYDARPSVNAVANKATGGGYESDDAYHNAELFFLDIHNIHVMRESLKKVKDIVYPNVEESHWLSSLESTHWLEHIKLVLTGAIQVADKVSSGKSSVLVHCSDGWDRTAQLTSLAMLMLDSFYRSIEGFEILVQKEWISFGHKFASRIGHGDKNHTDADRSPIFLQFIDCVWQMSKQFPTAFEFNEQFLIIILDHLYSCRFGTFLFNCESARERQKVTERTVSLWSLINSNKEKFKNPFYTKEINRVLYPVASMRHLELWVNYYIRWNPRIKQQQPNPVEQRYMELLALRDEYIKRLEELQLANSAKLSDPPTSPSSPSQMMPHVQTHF
Chain of UniProt P62879 (P62879 whole entry): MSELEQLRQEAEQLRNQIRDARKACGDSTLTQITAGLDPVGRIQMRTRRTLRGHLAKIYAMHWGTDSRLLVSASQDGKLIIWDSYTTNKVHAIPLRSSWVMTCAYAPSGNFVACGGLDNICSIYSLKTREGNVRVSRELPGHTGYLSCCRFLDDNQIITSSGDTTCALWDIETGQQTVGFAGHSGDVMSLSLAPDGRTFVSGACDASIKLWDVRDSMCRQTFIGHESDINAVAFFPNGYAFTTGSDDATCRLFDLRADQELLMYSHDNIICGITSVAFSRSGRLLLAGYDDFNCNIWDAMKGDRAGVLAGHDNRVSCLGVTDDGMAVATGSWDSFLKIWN
Chain of UniProt P80217 (P80217 whole entry): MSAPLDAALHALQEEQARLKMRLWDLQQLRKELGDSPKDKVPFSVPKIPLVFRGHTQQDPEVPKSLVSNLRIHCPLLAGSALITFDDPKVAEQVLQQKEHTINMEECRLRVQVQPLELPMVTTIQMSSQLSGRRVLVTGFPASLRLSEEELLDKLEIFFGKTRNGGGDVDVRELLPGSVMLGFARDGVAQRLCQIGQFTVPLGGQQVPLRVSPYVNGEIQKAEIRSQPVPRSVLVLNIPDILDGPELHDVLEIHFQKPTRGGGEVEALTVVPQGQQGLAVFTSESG
Chain of UniProt Q86W42 (Q86W42 whole entry): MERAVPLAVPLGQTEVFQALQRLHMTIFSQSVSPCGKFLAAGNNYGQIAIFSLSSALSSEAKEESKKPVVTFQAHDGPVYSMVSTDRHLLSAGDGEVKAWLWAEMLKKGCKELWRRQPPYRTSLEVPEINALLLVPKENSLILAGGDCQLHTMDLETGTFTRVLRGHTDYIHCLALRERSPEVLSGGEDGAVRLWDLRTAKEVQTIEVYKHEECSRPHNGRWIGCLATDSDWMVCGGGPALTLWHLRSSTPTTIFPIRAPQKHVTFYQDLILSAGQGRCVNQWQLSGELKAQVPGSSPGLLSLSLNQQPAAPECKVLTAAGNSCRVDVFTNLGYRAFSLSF

Take EXOSC7 (UniProt Q15024): the NP40-soluble protein abundance reads like this: (concentration: 0.1mM) 1.09 ± 0.084; (concentration: 0.5mM) 1.01 ± 0.071; (concentration: 1mM) 1.06 ± 0.086; (concentration: 2mM) 1.11 ± 0.12; (concentration: 4mM) 1.26 ± 0.13; (concentration: 6mM) 1.17 ± 0.12. Also, the NP40-soluble protein abundance (concentration: 8mM) was 1.22 ± 0.077 and the NP40-soluble protein abundance (concentration: 10mM) stood at 1.18 ± 0.061.

Take UniProt Q15843|S4R3E9: the NP40-soluble protein abundance by setting is: (concentration: 0.1mM) 1.1 ± 0.29; (concentration: 0.5mM) 0.839 ± 0.092; (concentration: 1mM) 1.25 ± 0.31; (concentration: 2mM) 0.955 ± 0.21; (concentration: 4mM) 1.09 ± 0.29; (concentration: 6mM) 0.994 ± 0.18. The NP40-soluble protein abundance (concentration: 8mM) came out at 1.11 ± 0.4 and the NP40-soluble protein abundance (concentration: 10mM) turned out to be 1.07 ± 0.25.

UniProt P55072: the NP40-soluble protein abundance is 0.982 ± 0.03 (concentration: 0.1mM); 1.05 ± 0.064 (concentration: 0.5mM); 0.999 ± 0.073 (concentration: 1mM); 1.02 ± 0.12 (concentration: 2mM); 1.03 ± 0.11 (concentration: 4mM); 1.03 ± 0.14 (concentration: 6mM). Moreover, the NP40-soluble protein abundance (concentration: 8mM) came out at 1 ± 0.1 and the NP40-soluble protein abundance (concentration: 10mM) was found to be 1 ± 0.11.

For the target UniProt Q86W42|Q86W42-2, the NP40-soluble protein abundance was determined as 1.21 ± 0.14 (concentration: 0.1mM); 1.35 ± 0.28 (concentration: 0.5mM); 1.46 ± 0.27 (concentration: 1mM); 1.87 ± 0.52 (concentration: 2mM); 2.27 ± 0.61 (concentration: 4mM); 2.29 ± 0.68 (concentration: 6mM). Moreover, the NP40-soluble protein abundance came out at 2.26 ± 0.54 (concentration: 8mM) and 2.31 ± 0.65 (concentration: 10mM).

As for ALDH16A1 (UniProt Q8IZ83), the NP40-soluble protein abundance reads like this: (concentration: 0.1mM) 1.11 ± 0.033; (concentration: 0.5mM) 1.1 ± 0.076; (concentration: 1mM) 1.13 ± 0.13; (concentration: 2mM) 1.15 ± 0.12; (concentration: 4mM) 1.16 ± 0.17; (concentration: 6mM) 1.15 ± 0.15. Also, the NP40-soluble protein abundance runs as follows: (concentration: 8mM) 1.16 ± 0.16; (concentration: 10mM) 1.11 ± 0.15.

For UniProt P62195, the NP40-soluble protein abundance was determined as 1.03 ± 0.069 (concentration: 0.1mM); 1.08 ± 0.12 (concentration: 0.5mM); 1.04 ± 0.14 (concentration: 1mM); 1.07 ± 0.17 (concentration: 2mM); 1.06 ± 0.15 (concentration: 4mM); 1.08 ± 0.19 (concentration: 6mM). The NP40-soluble protein abundance is, setting by setting: (concentration: 8mM) 1.06 ± 0.16; (concentration: 10mM) 0.977 ± 0.15.

On to MTM1 (UniProt Q13496), for which the NP40-soluble protein abundance reads like this: (concentration: 0.1mM) 1.01 ± 0.078; (concentration: 0.5mM) 1.08 ± 0.088; (concentration: 1mM) 0.961 ± 0.043; (concentration: 2mM) 0.99 ± 0.076; (concentration: 4mM) 0.933 ± 0.093; (concentration: 6mM) 0.962 ± 0.093. The NP40-soluble protein abundance worked out at 0.93 ± 0.057 (concentration: 8mM) and 0.891 ± 0.087 (concentration: 10mM).

As for “UniProt Q8N766|Q8N766-2|Q8N766-3|Q8N766-4”, the NP40-soluble protein abundance is, setting by setting: (concentration: 0.1mM) 1.01 ± 0.055; (concentration: 0.5mM) 1.03 ± 0.1; (concentration: 1mM) 0.938 ± 0.046; (concentration: 2mM) 0.964 ± 0.12; (concentration: 4mM) 0.951 ± 0.098; (concentration: 6mM) 0.926 ± 0.093. The NP40-soluble protein abundance is 0.901 ± 0.015 (concentration: 8mM) and 0.897 ± 0.063 (concentration: 10mM).

Turning to UniProt Q02447-3, the NP40-soluble protein abundance stood at 0.995 ± 0.021 (concentration: 0.1mM); 1 ± 0.078 (concentration: 0.5mM); 1.01 ± 0.033 (concentration: 1mM); 0.984 ± 0.067 (concentration: 2mM); 0.983 ± 0.049 (concentration: 4mM); 1.01 ± 0.084 (concentration: 6mM). For the same target, the NP40-soluble protein abundance worked out at 1.08 ± 0.055 (concentration: 8mM) and 1.05 ± 0.016 (concentration: 10mM).

With UniProt P63151|E5RJV1, the NP40-soluble protein abundance turned out to be 0.983 ± 0.037 (concentration: 0.1mM); 1.02 ± 0.071 (concentration: 0.5mM); 0.934 ± 0.068 (concentration: 1mM); 0.931 ± 0.083 (concentration: 2mM); 0.955 ± 0.079 (concentration: 4mM); 0.887 ± 0.071 (concentration: 6mM). The NP40-soluble protein abundance (concentration: 8mM) was 0.92 ± 0.016 and the NP40-soluble protein abundance (concentration: 10mM) was determined as 0.8766 ± 0.0055.

As for UniProt P61981, the NP40-soluble protein abundance (concentration: 0.1mM) stood at 0.845 ± 0.11; the NP40-soluble protein abundance (concentration: 0.5mM) turned out to be 0.811 ± 0.067; the NP40-soluble protein abundance (concentration: 1mM) was 1.01 ± 0.14; the NP40-soluble protein abundance (concentration: 2mM) is 0.987 ± 0.076; the NP40-soluble protein abundance (concentration: 4mM) was determined as 0.942 ± 0.075; the NP40-soluble protein abundance (concentration: 6mM) is 0.968 ± 0.12. Also, the NP40-soluble protein abundance came out at 0.912 ± 0.15 (concentration: 8mM) and 1.05 ± 0.16 (concentration: 10mM).

As for EIF3I (UniProt Q13347), the NP40-soluble protein abundance runs as follows: (concentration: 0.1mM) 1.02 ± 0.04; (concentration: 0.5mM) 1.03 ± 0.091; (concentration: 1mM) 0.993 ± 0.089; (concentration: 2mM) 1.04 ± 0.15; (concentration: 4mM) 1.13 ± 0.19; (concentration: 6mM) 1.26 ± 0.26. The NP40-soluble protein abundance reads like this: (concentration: 8mM) 1.32 ± 0.23; (concentration: 10mM) 1.4 ± 0.29.

UniProt P62879: the NP40-soluble protein abundance (concentration: 0.1mM) amounted to 0.978 ± 0.035; the NP40-soluble protein abundance (concentration: 0.5mM) was 1.01 ± 0.064; the NP40-soluble protein abundance (concentration: 1mM) worked out at 0.917 ± 0.031; the NP40-soluble protein abundance (concentration: 2mM) stood at 0.947 ± 0.074; the NP40-soluble protein abundance (concentration: 4mM) turned out to be 0.924 ± 0.05; the NP40-soluble protein abundance (concentration: 6mM) turned out to be 0.937 ± 0.054. The NP40-soluble protein abundance runs as follows: (concentration: 8mM) 0.913 ± 0.048; (concentration: 10mM) 0.893 ± 0.09.

“UniProt P78563|P78563-2|P78563-3|P78563-4|P78563-5|P78563-6”: the NP40-soluble protein abundance stood at 1.05 ± 0.12 (concentration: 0.1mM); 1.03 ± 0.13 (concentration: 0.5mM); 1.007 ± 0.0033 (concentration: 1mM); 1.07 ± 0.053 (concentration: 2mM); 1.11 ± 0.044 (concentration: 4mM); 1.16 ± 0.062 (concentration: 6mM). For the same target, the NP40-soluble protein abundance was determined as 1.15 ± 0.031 (concentration: 8mM) and 1.16 ± 0.1 (concentration: 10mM).

Take UniProt P80217|P80217-2: the NP40-soluble protein abundance came out at 0.97 ± 0.043 (concentration: 0.1mM); 1.01 ± 0.063 (concentration: 0.5mM); 0.926 ± 0.044 (concentration: 1mM); 0.902 ± 0.076 (concentration: 2mM); 0.877 ± 0.059 (concentration: 4mM); 0.911 ± 0.067 (concentration: 6mM). In addition, the NP40-soluble protein abundance runs as follows: (concentration: 8mM) 0.934 ± 0.052; (concentration: 10mM) 0.938 ± 0.051.
